Dicer inh = human Dicer pre-microRNA cleavage inhibition. Q9UPY3. cat-ELCCA pre-miR-21 Dicer processing, chemiluminescence; active compounds read high. z-score at 25 µM. actives 6% (n = 47,000). AID 1347074; in the data active = z-score above about 3, passing the limit was not always enough;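 also: higher signal means more uncleaved substrate so more Dicer inhibition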
Target sequence (Q9UPY3 whole entry, looked up): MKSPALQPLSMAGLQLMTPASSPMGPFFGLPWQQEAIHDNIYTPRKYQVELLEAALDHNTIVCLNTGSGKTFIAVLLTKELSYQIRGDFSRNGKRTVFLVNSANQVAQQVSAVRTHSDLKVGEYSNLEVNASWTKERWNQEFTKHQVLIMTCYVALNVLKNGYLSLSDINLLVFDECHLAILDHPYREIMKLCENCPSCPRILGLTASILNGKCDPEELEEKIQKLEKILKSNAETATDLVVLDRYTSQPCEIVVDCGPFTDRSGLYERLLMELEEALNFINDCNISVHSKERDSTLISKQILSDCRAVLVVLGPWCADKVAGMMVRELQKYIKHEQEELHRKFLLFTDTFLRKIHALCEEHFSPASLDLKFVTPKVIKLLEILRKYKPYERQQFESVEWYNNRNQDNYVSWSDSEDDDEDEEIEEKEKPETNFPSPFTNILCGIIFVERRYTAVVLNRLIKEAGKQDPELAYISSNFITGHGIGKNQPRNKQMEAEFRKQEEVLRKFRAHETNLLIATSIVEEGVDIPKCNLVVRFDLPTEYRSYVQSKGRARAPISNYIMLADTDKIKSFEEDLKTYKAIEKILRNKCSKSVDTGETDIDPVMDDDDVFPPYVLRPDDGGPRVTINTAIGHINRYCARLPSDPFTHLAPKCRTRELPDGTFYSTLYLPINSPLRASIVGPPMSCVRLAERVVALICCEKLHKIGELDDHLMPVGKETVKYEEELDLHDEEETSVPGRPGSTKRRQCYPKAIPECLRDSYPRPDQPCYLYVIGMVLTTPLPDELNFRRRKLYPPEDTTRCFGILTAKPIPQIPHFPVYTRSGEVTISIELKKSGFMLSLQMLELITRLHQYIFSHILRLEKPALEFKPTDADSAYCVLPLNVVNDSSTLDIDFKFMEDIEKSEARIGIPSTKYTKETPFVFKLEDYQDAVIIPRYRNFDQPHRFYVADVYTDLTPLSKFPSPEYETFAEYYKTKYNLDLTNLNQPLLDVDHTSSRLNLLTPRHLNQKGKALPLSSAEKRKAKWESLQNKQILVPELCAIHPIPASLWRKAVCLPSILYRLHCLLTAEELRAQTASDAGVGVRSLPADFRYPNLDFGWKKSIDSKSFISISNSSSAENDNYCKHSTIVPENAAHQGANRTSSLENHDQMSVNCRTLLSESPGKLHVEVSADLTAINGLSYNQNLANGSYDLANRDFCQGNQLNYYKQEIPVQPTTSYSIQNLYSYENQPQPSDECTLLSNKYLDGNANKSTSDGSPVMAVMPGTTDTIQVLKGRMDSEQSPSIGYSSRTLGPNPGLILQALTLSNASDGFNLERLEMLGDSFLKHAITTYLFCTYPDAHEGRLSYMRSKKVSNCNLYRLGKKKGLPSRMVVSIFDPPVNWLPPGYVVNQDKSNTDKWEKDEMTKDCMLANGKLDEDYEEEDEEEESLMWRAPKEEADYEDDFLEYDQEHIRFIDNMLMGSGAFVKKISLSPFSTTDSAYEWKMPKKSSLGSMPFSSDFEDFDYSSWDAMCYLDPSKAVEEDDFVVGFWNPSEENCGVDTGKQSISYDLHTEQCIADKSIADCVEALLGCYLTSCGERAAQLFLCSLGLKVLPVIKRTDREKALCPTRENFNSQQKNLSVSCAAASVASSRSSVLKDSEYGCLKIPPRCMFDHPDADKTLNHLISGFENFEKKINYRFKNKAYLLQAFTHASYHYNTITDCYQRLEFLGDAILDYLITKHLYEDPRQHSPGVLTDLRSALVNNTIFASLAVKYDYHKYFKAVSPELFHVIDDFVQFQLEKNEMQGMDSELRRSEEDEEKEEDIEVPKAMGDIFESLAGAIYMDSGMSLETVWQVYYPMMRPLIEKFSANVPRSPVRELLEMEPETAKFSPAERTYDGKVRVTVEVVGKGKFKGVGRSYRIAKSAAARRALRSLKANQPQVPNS
Numbers stand for hits; . = inactive. Many of the other results were omitted from the sample, so hits are more common in it than they were.

SMILES	Dicer inh
C=C1SC(=Nc2cccc(OC)c2)N(C(=O)c2c(F)cccc2F)C12CCCCC2	.
Cc1ccc(S(=O)(=O)NC(C)(C)CO)cc1-c1nnc2c3ccccc3c(C)nn12	.
CSc1cccc(Nc2nc(C(C)(C)C)cs2)c1	.
CC(C)c1ccc(C2C(C(=O)c3cccs3)=C(O)C(=O)N2CCCN2CCOCC2)cc1 (stereo not drawn)	.
Cn1c(=O)c2c(ncn2CC(=O)N2CCCCC2)n(C)c1=O	.
CCCN1C(=O)C2(/C(=C(/O)c3ccc(F)cc3)C(=O)C(=O)N2CCN(C)C)c2ccccc21 (stereo not drawn)	.
CCOc1cccc(/C=N/c2nnc(SC)s2)c1O	.
Cc1oc2ccc(NS(=O)(=O)c3ccc(F)cc3)cc2c1C(=O)O	.
COc1cc(C2Oc3c(OC)cccc3C3CC(c4cc(C)ccc4O)=NN32)ccc1O (stereo not drawn)	14
Cc1ccc(-n2c(=O)[nH]c3c(sc4nc(C)cc(C)c43)c2=O)cc1	3.4
O=C(Nc1ccccc1)Nc1nc(-c2ccc(F)c(F)c2)cs1	.
Cn1c(-c2ccccc2)cnc1NCc1cc(Br)ccc1F	.
Cc1cccc(NC(=O)/C=C/C(=O)O)c1	.
CC1CCN(C(=O)c2cc3nc(-c4cccs4)cc(C(F)(F)F)n3n2)CC1	.
Cc1cc(C(F)F)n2nc(C(=O)Nc3cc(Cl)ccc3O)nc2n1	.
CC(C)(C)n1nc(C2CC2)c(Br)c1NC(=O)c1ccccc1Cl	.
COC(=O)CSCc1n[nH]c(=O)c2ccccc12	.
CC(C)Cc1ccc(C(=O)C(C)N2CCN(c3ccc([N+](=O)[O-])cn3)CC2)cc1 (stereo not drawn)	.
Nn1c(C(=O)NCc2cccnc2)nc2ccccc2c1=O	.
COc1ccc(-c2nn(CC(=O)c3ccc(Br)cc3)c(=O)c3ccccc23)cc1	.
Cc1oc(S(=O)(=O)Nc2ccsc2C(=O)O)cc1C(=O)O	.
CCOC(=O)CC(=O)Nc1c(C)csc1C(=O)OC	.
O=C(NCCSc1ccc(C(F)(F)F)cn1)c1ccc(Cl)cc1	.
CNS(=O)(=O)c1ccc(C)c(-c2nnc3c4ccccc4c(C)nn23)c1	4.5
Cc1ccc(S(=O)(=O)N(C(=O)C(C)C)c2ccc3oc(=O)sc3c2)cc1	.
SMILES	Dicer inh
O=C1c2oc3ccc(Cl)cc3c(=O)c2C(c2cccc(O)c2)N1Cc1ccc2c(c1)OCO2 (stereo not drawn)	.
Cc1onc(-c2c(Cl)cccc2Cl)c1C(=O)Nc1nnc(C2CC2)s1	.
CCOC(=O)C(=CNc1ccc(C(=O)OC)o1)C(=O)OCC	.
Cc1cc(NC2=CC(=O)CC(C)(C)C2)c(-n2cc3c(c2-c2ccccc2)c(=O)n(C)c(=O)n3C)cc1C	.
CCOC(=O)C(C)c1ccc2cc(OC)ccc2c1 (stereo not drawn)	4.6
O=C(OCc1ccccc1)C1=NNC2C(=O)N(c3ccccc3)C(=O)C12 (stereo not drawn)	.
CC(C)(C)c1csc(NC(=O)c2ccc(Cl)cc2Cl)n1	.
CC1(C)CC(=O)C2=C(C1)Nc1ncnn1C2c1ccc(Cl)cc1 (stereo not drawn)	3.2
OCCCCCNc1ncnc2sc3c(c12)CCCC3	.
COc1ccc(-c2nc3c4c5c(sc4ncn3n2)CCCC5)cc1	.
CCCC(=O)N(c1ccc2oc(=O)sc2c1)S(=O)(=O)c1ccc(OC)cc1	.
c1coc(CNc2nc[n+]3c4c2ncn4CC3)c1	.
Nc1cccc(C(=O)CC2(O)C(=O)Nc3ccc(Br)cc32)c1 (stereo not drawn)	.
Nc1ccccc1Sc1nc2cc(Cl)ccc2s1	.
CSc1ccccc1NC(=O)Cn1cnc([N+](=O)[O-])n1	.
Cc1ccc(Cn2c3ccccc3n3cc(C)nc23)cc1	.
O=C(O)CN1C(=O)Nc2ccc(Br)cc2C1c1ccccc1 (stereo not drawn)	.
COC(=O)c1ccc2nc(C)c(C)nc2c1	.
O=C(NC1CCN(CC(=O)N(c2ccccc2)C2CCCCC2)CC1)c1ccccc1	.
Cc1ccc(S(=O)(=O)n2ccc3cc(N)ccc32)cc1	5.7
Cc1ccc(CSc2nc(C)c(Oc3cccc(C(F)(F)F)c3)c(=O)n2C)cc1	.
COc1ccc(CN2CCN(Cc3ccco3)CC2)c(OC)c1	3.58
CC1(C(=O)c2ccccc2)C2c3cc(Br)ccc3OC(=O)C21C(=O)NCc1ccccc1 (stereo not drawn)	3.4
COc1ccc(-c2n[nH]c(C)c2-c2ccc(F)cc2)c(O)c1	.
COC(=O)Cn1c(=O)oc2ccc(C)cc21	3.68
SMILES	Dicer inh
O=C1c2oc3ccc(Cl)cc3c(=O)c2C(c2cccc(O)c2)N1Cc1ccccc1 (stereo not drawn)	.
CC1=C(C(=O)OCCOC(C)C)C(c2ccc(F)cc2)C2=C(CC(c3cccs3)CC2=O)N1 (stereo not drawn)	.
C#CCOc1ccc(C2C(C(=O)OC)=C(C)NC3=C2C(=O)c2ccccc23)cc1Cl (stereo not drawn)	.
O=C(Oc1ccc2c(=O)c(-c3ccccc3Cl)coc2c1)c1cccs1	.
O=C1C(=O)N(CCCn2ccnc2)C(c2ccc(F)cc2)/C1=C(\O)c1ccc(Br)cc1 (stereo not drawn)	.
COC(=O)C12CCCC(C(=O)O)(CCC1)C2	.
Cc1ccc(CC2CC(=O)N(c3ccc(C(=O)O)cc3)C2=O)cc1 (stereo not drawn)	.
COCCCNS(=O)(=O)c1ccc(NS(=O)(=O)c2ccc(C)cc2)cc1	4.7
c1ccc(-n2cnc3cc(NCc4ccco4)ccc32)cc1	4.7
CCNc1nc2c3ccccc3n(C(C)=O)c2s1	.
Cc1ccc(C(Nc2cccc(C)n2)c2ccc3cccnc3c2O)cc1 (stereo not drawn)	17
CC1CCN(C(=O)Cn2nnc3sc4c(c3c2=O)CCC(C)C4)CC1 (stereo not drawn)	3.02
CCCCCOc1ccc(C2CC(=O)CC(=O)C2C(=O)OCC)cc1 (stereo not drawn)	.
Cc1cccc(C)c1NC(=S)N1CCCC1=O	.
Cc1onc(-c2ccccc2)c1CNS(=O)(=O)c1cnn(-c2ccccc2)c1C	.
Cc1ccc(NC(=O)NN2CC(=O)N(c3ccc(Cl)cc3)CC2=O)cc1	.
O=C(NCc1ccc(Cl)cc1)c1nn2c(C(F)(F)F)cc(-c3ccco3)nc2c1Cl	4.2
Cc1cc(Sc2nnc(N)s2)c2ccccc2n1	.
CC1=C(C(=O)OCC(C)C)C(c2ccc(N(C)C)cc2)C2=C(CC(c3ccccc3)CC2=O)N1 (stereo not drawn)	3.6
N#C/C(=C\Nc1ccc(Cl)cc1)S(=O)(=O)c1ccccn1	.
COc1ccc(C2C(C(=O)OCC3CCCO3)=C(C)NC3=C2C(=O)CC(C)(C)C3)c(OC)c1 (stereo not drawn)	.
COC(=O)/C=C1\S/C(=N\c2ccccn2)N(c2ccc(C)c(C)c2)C1=O	.
CCc1ccc2nc(NC3=NCN(CCCOC)CN3)nc(C)c2c1	.
CSc1sc(C(=O)Nc2ccccc2Cl)cc1-c1nc(-c2ccc(Cl)cc2)cs1	.
O=C(O)c1cccc(N2C(=O)C3C4C=CC(CC4)C3C2=O)c1 (stereo not drawn)	.
SMILES	Dicer inh
CCCCc1ccc(C(=O)Nc2sccc2C#N)cc1	.
O=C(COC(=O)c1cc(Cl)ccc1O)c1ccc(-c2ccccc2)cc1	6.08
CN(C)c1ccc(-c2nc3ccccc3c(=O)[nH]2)c(Cl)c1	.
Cc1ccc(O)c(C2=NN3C(C2)c2cc(Br)ccc2OC3c2cccnc2)c1 (stereo not drawn)	.
O=C(Nc1ccccc1Oc1ccc(Cl)cc1Cl)c1c(F)cccc1F	.
Cc1cc2nc(NC3=NCN(Cc4cccnc4)CN3)nc(C)c2cc1C	.
Cc1ccc2c(c1)c(C)c(C)n2CC(O)CN1CCCCC1C (stereo not drawn)	3.64
CCOC(=O)C1CCN(C(=S)NC2CC3C=CC2C3)CC1 (stereo not drawn)	.
O=C(CC1(O)C(=O)N(CCc2ccccc2)c2ccc(Br)cc21)c1ccncc1 (stereo not drawn)	3.65
CCCOc1ccc(NC(=O)C2=CC(=O)N3CCN=C3S2)cc1Br	.

Compound activity: PubChem BioAssay, Center for Chemical Genomics, University of Michigan
